Source: PubChem BioAssay (NCATS)
Values joined by “and” are separate entries in the source; they are usually repeats but may differ in a detail not shown here. Identical values can stand only once. Inconclusive results are not listed. A structure can be active in one record and inactive in another. Active and inactive are the calls of the source. Unless noted, calls come from the whole dose curve; as a rule, active = well fitted curve in the direction sought with a large enough effect; inconclusive = small, poorly fitted or top-dose-only effect, or another doubt; inactive = no such curve, though single readings can be large; an effect the other way counts as inactive or inconclusive.

Experiments:
Hek293T = assay: Primary qHTS to identify gynecologic anti-cancer compounds using libraries of approved drugs and bioactive compounds (AID 1345084); conditions: Gynecologic cancer cell panel viability, ATPlite luminescence, 48 h, control line for the selectivity index; series mostly up to 57.5 µM; note: % is set by controls: 0 for no effect and ±100 for the full control effect; nearly all actives have a fitted effect of over 55% in size
Method in brief: (§1)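 Cells, 1,000 per well, were allowed to settle for 16 h at 37 C before compound addition. Five concentrations were tested for 48 h, and viability was read by ATPlite luminescence after 15 min at room temperature.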

JEG-3 = assay: as above; conditions: Gynecologic cancer cell panel viability, ATPlite luminescence, 48 h; series mostly up to 57.5 µM
Method in brief: as §1

OV90 = assay: as above; conditions: Gynecologic cancer cell panel viability, ATPlite luminescence, 48 h; series mostly up to 57.5 µM
Method in brief: as §1

PA-1 = assay: as above; conditions: Gynecologic cancer cell panel viability, ATPlite luminescence, 48 h; series mostly up to 57.5 µM
Method in brief: as §1

SKOV3 = assay: as above; conditions: Gynecologic cancer cell panel viability, ATPlite luminescence, 48 h; series mostly up to 57.5 µM
Method in brief: as §1

Tov-21-G = assay: as above; conditions: Gynecologic cancer cell panel viability, ATPlite luminescence, 48 h; series mostly up to 57.5 µM
Method in brief: as §1

Tov112D = assay: as above; conditions: Gynecologic cancer cell panel viability, ATPlite luminescence, 48 h; series mostly up to 57.5 µM
Method in brief: as §1

[1] = Drug repurposing screens with cells derived from glioblastoma tumor samples (AID 1345199); conditions: GBM patient neurospheres viability, ATP luminescence, 48 h; note: nearly all actives have a fitted effect of over 40% in size; note: potency is the fitted concentration of half-maximal effect; for activity, negative = cell killing: % is set by controls: 0 for no effect and ±100 for the full control effect
Method in brief: (§2)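 Four patient lines of CD133+ GBM neurospheres were screened at several concentrations; hits were retested in those lines plus three slower-growing GBM lines, using 48-hour treatment and ATP-based viability.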

astro = assay: as above; conditions: viability, ATP luminescence, 48 h; series mostly up to 45.9 µM
Method in brief: as §2

[2] = target: Nuclear receptor subfamily 1 group I member 2 (Rattus norvegicus) (UniProt Q9R1A7); assay: qHTS assay for small molecule activators of the rat pregnane X receptor (rPXR) signaling pathway (AID 651751; call rule not given here; note: 0% is about no effect); conditions: rPXR reporter cells, luciferase (One-Glo), 24 h
Nuclear receptor subfamily 1 group I member 2 (Rattus norvegicus), sequence (Q9R1A7 whole entry, looked up): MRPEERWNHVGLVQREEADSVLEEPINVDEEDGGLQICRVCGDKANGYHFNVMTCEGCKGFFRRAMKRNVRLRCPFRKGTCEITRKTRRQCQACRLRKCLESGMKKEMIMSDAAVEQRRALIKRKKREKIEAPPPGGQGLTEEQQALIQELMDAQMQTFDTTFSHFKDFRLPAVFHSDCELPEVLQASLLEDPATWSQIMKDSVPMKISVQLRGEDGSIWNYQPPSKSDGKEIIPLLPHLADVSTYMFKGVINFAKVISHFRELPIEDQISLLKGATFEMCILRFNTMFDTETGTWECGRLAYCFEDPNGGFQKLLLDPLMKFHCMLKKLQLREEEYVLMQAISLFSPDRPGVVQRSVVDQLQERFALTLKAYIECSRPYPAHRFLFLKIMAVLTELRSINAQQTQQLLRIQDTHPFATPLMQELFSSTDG

[3] = qHTS assay for small molecule activators of the human pregnane X receptor (PXR) signaling pathway (AID 720659; call rule not given here; note: 0% is about no effect)
[4] = at 45.9 µM (top of the series), tumour line B
[5] = at 45.9 µM (top of the series), tumour line D
[6] = at 46 µM (top of the series), tumour line A
[7] = at 46.1 µM (top of the series), tumour line C

Cc1ncc(COP(=O)(O)O)c(C=O)c1O
inactive: Potency (Hek293T) | Potency (JEG-3) | Potency (OV90) | Potency (PA-1) | Potency (SKOV3) | Potency (Tov-21-G) | Potency (Tov112D) | activity, negative = cell killing [1, 4] -4.54% | activity, negative = cell killing [1, 5] 0.448% | activity, negative = cell killing [1, 6] -18.9% | activity, negative = cell killing [1, 7] 13% | Potency (astro)

CC/C=C(\C(=O)N[C@@H]1C(=O)N2C(C(=O)OCOC(=O)C(C)(C)C)=C(COC(N)=O)CS[C@H]12)c1csc(N)n1
inactive: Potency (Hek293T) | Potency (JEG-3) | Potency (OV90) | Potency (PA-1) | Potency (SKOV3) | Potency (Tov-21-G) | Potency (Tov112D) | activity, negative = cell killing [1, 4] -9.61% and -1.73% | activity, negative = cell killing [1, 5] -14.3% and 0.361% | activity, negative = cell killing [1, 7] -12.1% and -5.64% | Potency (astro)
active: Potency ([1]; tumour line A) 17.8 µM

CCN(CC)CCOC(=O)C1(C2CCCCC2)CCCCC1
inactive: Potency (Hek293T) | Potency (JEG-3) | Potency (OV90) | Potency (PA-1) | Potency (SKOV3) | Potency (Tov-21-G) | Potency (Tov112D)

O=C1Nc2ccc(Cl)cc2[C@@](C#CC2CC2)(C(F)(F)F)O1
inactive: Potency (Hek293T) | Potency (JEG-3) | Potency (OV90) | Potency (PA-1) | Potency (SKOV3) | Potency (Tov-21-G) | Potency (Tov112D) | activity, negative = cell killing [1, 4] -20.8% | activity, negative = cell killing [1, 7] -5.83%
active: Potency ([1]; tumour line A) 17.8 µM

NC(=O)NC(=O)Cc1ccccc1
inactive: Potency (Hek293T) | Potency (JEG-3) | Potency (OV90) | Potency (PA-1) | Potency (SKOV3) | Potency (Tov-21-G) | Potency (Tov112D) | activity, negative = cell killing [1, 4] 5.96% | activity, negative = cell killing [1, 5] 3.38% | activity, negative = cell killing [1, 6] -32.3% | activity, negative = cell killing [1, 7] -5.24% | Potency (astro)

N[C@H](C(=O)O)c1ccc(O)cc1
inactive: Potency (Hek293T) | Potency (JEG-3) | Potency (OV90) | Potency (PA-1) | Potency (SKOV3) | Potency (Tov-21-G) | Potency (Tov112D) | activity, negative = cell killing [1, 4] -10.5% | activity, negative = cell killing [1, 5] -7.17% | activity, negative = cell killing [1, 6] -28.4% | activity, negative = cell killing [1, 7] -10.2% | Potency (astro)

Oc1ccc(C(O)CNCCCCCCNCC(O)c2ccc(O)c(O)c2)cc1O (centres undefined)
inactive: Potency (Hek293T) | Potency (JEG-3) | Potency (OV90) | Potency (PA-1) | Potency (SKOV3) | Potency (Tov-21-G) | Potency (Tov112D) | activity, negative = cell killing [1, 4] -10.1% | activity, negative = cell killing [1, 5] -27.7%

CC(C)(C)C(=O)C(Oc1ccc(Cl)cc1)n1ccnc1 (centres undefined)
inactive: Potency (Hek293T) | Potency (JEG-3) | Potency (OV90) | Potency (PA-1) | Potency (SKOV3) | Potency (Tov-21-G) | Potency (Tov112D) | activity, negative = cell killing [1, 4] -7.03% | activity, negative = cell killing [1, 5] -26.6% | activity, negative = cell killing [1, 7] -0.0869% | Potency (astro)
active: Potency ([1]; tumour line A) 12.6 µM

O=C1N=C(O)CN1/N=C/c1ccc(-c2ccc([N+](=O)[O-])cc2)o1
inactive: Potency (Hek293T) | Potency (JEG-3) | Potency (OV90) | Potency (PA-1) | Potency (SKOV3) | Potency (Tov-21-G) | Potency (Tov112D) | activity, negative = cell killing [1, 4] -7.61% | activity, negative = cell killing [1, 5] 2.91% | activity, negative = cell killing [1, 6] -22.1% | activity, negative = cell killing [1, 7] -1.99% | Potency (astro)

OC[C@H]1O[C@@H](O[C@@H]2[C@@H](CO)O[C@](O)(CO)[C@H]2O)[C@H](O)[C@@H](O)[C@H]1O
inactive: Potency (Hek293T) | Potency (JEG-3) | Potency (OV90) | Potency (PA-1) | Potency (SKOV3) | Potency (Tov-21-G) | Potency (Tov112D) | activity, negative = cell killing [1, 4] -1.82% | activity, negative = cell killing [1, 5] 8.93% | activity, negative = cell killing [1, 6] -20.9% | activity, negative = cell killing [1, 7] -24.2% | Potency (astro)

Cc1cc2c(cc1S(N)(=O)=O)S(=O)(=O)CCC2
inactive: Potency (Hek293T) | Potency (JEG-3) | Potency (OV90) | Potency (PA-1) | Potency (SKOV3) | Potency (Tov-21-G) | Potency (Tov112D) | activity, negative = cell killing ([1]; at 20 µM (top of the series), tumour line C) 4.86% | activity, negative = cell killing ([1]; at 21.2 µM (top of the series), tumour line B) -8.12% | activity, negative = cell killing ([1]; at 21.2 µM (top of the series), tumour line D) 3.88% | activity, negative = cell killing ([1]; at 21.3 µM (top of the series), tumour line A) -0.554% | Potency (astro)

CO/N=C(\C(=O)N[C@@H]1C(=O)N2C(C(=O)O)=C(CSc3nc(=O)c(O)nn3C)CS[C@H]12)c1csc(N)n1
inactive: Potency (Hek293T) | Potency (JEG-3) | Potency (OV90) | Potency (PA-1) | Potency (SKOV3) | Potency (Tov-21-G) | Potency (Tov112D) | activity, negative = cell killing [1, 4] -2.24% | activity, negative = cell killing [1, 5] -10.7% | activity, negative = cell killing [1, 6] -24.8% | activity, negative = cell killing [1, 7] -11.4% | Potency (astro)

NC(=O)NNc1ccccc1
inactive: Potency (Hek293T) | Potency (JEG-3) | Potency (OV90) | Potency (PA-1) | Potency (SKOV3) | Potency (Tov-21-G) | Potency (Tov112D) | activity, negative = cell killing [1, 4] -9.66% and -3.84% | activity, negative = cell killing [1, 5] -10.5% and 5.37% | activity, negative = cell killing [1, 6] -34.9% | activity, negative = cell killing [1, 7] -25.2% and -16.9% | Potency (astro)

C[C@H](NC(CCc1ccccc1)C(=O)O)C(=O)N1CCC[C@H]1C(=O)O (some centres undefined)
inactive: Potency (Hek293T) | Potency (JEG-3) | Potency (OV90) | Potency (PA-1) | Potency (SKOV3) | Potency (Tov-21-G) | Potency (Tov112D) | activity, negative = cell killing [1, 4] -5.92% | activity, negative = cell killing [1, 5] 1.9% | activity, negative = cell killing [1, 6] -1.54% | activity, negative = cell killing [1, 7] -2.05% | Potency (astro)

CNC(=O)Oc1ccc2c(c1)[C@]1(C)CCN(C)[C@@H]1N2C
inactive: Potency (Hek293T) | Potency (JEG-3) | Potency (OV90) | Potency (PA-1) | Potency (SKOV3) | Potency (Tov-21-G) | Potency (Tov112D) | activity, negative = cell killing [1, 4] -15.9% | activity, negative = cell killing [1, 5] -13.4% | activity, negative = cell killing [1, 7] -13.5% | Potency (astro) | max response [2] 1.34% | outcome [3]
active: Potency ([1]; tumour line A) 35.5 µM

O=C(Oc1ccccc1C(=O)O)c1ccccc1O
inactive: Potency (Hek293T) | Potency (JEG-3) | Potency (OV90) | Potency (PA-1) | Potency (SKOV3) | Potency (Tov-21-G) | Potency (Tov112D) | activity, negative = cell killing [1, 4] -6.94% | activity, negative = cell killing [1, 5] -16.8% | activity, negative = cell killing [1, 6] -11.8% | activity, negative = cell killing [1, 7] 0.529% | Potency (astro)
